# Assay results published in PubChem BioAssay (Tox21).
# Several values for one entry are separate records, joined by “and”; a condition that tells them apart may be missing. Identical values can stand only once. Inconclusive results are not listed. A structure can be active in one record and inactive in another. Activity calls are given as the source filed them. The call rests on the fitted dose curve; in most records, active means well fitted curve in the direction sought with a large enough effect in the repeat runs; inconclusive means weak or mixed curves; inactive means no such curve, though single readings can be large; an effect the other way counts as inactive or inconclusive.
# Tests used:
# [1] = Caspase-3/7 induction in CHO-K1 cells by small molecules, qHTS assay (AID 1346980); conditions: CHO-K1 caspase-3/7 induction, Caspase-Glo luminescence, 17 h; series mostly up to 92.4 µM; further: nearly all actives have a fitted effect of over 15% in size; further: potency means the concentration at half of the fitted maximal effect
# Method in brief: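 Luminescent Caspase-Glo 3/7 read (30min, room temperature) quantified apoptosis induction. Cells were wild-type CHO-K1, treated with compound for 17hr at 37 C and 5% CO2.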
# [2] = Caspase-3/7 induction in HepG2 cells by small molecules, qHTS cell viability counter screen (AID 1346981); conditions: CellTiter-Fluor fluorescence, 17 h; series mostly up to 92.4 µM; further: nearly all actives have a fitted effect of over 30% in size
# Method in brief: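 Steps: seed 2,000 HepG2 cells per well; incubate 5 hr at 37 C; pin-add compounds in DMSO; incubate 16 hr; add CellTiter-Fluor; after 1 hr at 37 C and 5% CO2, read fluorescence.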
# [3] = molecular target: Nuclear receptor subfamily 1 group I member 2 (Homo sapiens) (UniProt O75469); test: Human pregnane X receptor (PXR) small molecule agonists, qHTS assay (AID 1346982); conditions: PXR-Luc HepG2, CYP3A4 luciferase reporter, 24 h; series mostly up to 92.4 µM; further: nearly all actives have a fitted effect of over 35% in size; further: potency means the concentration at half of the fitted maximal effect
# Sequence of Nuclear receptor subfamily 1 group I member 2 (Homo sapiens) (O75469 whole entry, looked up): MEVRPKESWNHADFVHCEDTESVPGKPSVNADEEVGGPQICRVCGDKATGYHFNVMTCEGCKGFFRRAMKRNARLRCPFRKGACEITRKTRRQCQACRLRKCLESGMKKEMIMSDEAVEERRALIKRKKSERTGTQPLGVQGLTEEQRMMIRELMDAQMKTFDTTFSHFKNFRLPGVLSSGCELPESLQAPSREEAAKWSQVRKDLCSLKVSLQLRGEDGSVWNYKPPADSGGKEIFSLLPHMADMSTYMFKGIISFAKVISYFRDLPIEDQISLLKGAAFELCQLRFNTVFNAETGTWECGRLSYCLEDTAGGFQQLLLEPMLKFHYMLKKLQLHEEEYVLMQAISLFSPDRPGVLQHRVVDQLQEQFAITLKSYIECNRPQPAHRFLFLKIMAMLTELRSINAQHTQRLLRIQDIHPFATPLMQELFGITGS
# Method in brief: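 Agonist mode qHTS: PXR-Luc HepG2 cells plated 5 hr before DMSO-dissolved compounds were pinned in, cultured 24 hr at 37 C, 5% CO2; ONE-Glo luminescence readout.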
# [4] = molecular target: Cytochrome P450 2D6 (Homo sapiens) (UniProt P10635); test: Cytochrome P450 Family 2 Subfamily D Member 6 (CYP2D6) small molecule antagonists: luciferase reporter qHTS assay (AID 1671196); conditions: P450-Glo CYP2D6 enzyme assay, luciferin luminescence, 1 h; series mostly up to 115 µM; further: nearly all actives have a fitted effect of over 50% in size; further: potency means the concentration at half of the fitted maximal effect
# Sequence of Cytochrome P450 2D6 (Homo sapiens) (P10635 whole entry, looked up): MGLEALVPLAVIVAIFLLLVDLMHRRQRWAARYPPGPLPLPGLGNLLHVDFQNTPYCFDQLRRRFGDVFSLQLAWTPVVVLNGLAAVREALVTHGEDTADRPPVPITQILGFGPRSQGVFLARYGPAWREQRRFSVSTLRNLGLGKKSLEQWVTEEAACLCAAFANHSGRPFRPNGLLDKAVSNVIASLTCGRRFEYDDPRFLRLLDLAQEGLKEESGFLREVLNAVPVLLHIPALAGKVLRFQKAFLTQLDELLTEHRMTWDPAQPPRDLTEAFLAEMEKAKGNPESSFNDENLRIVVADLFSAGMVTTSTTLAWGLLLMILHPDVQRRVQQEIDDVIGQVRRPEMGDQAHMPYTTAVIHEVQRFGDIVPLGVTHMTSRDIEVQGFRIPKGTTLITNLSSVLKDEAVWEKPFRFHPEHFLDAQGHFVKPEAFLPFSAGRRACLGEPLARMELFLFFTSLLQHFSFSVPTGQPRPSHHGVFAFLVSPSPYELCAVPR
# Method in brief: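 P450-Glo format: CYP2D6 converts a proluciferin substrate to luciferin in an NADPH-driven reaction lasting 1 h at room temperature. Light output, proportional to CYP2D6 activity, reflects interference by test chemicals.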
# [5] = molecular target: Cytochrome P450 2C19 (Homo sapiens) (UniProt P33261); test: Cytochrome P450 Family 2 Subfamily C Member 19 (CYP2C19) small molecule antagonists: luciferase reporter qHTS assay (AID 1671197); conditions: P450-Glo CYP2C19 enzyme, luciferin luminescence, 1 h; series mostly up to 115 µM; further: nearly all actives have a fitted effect of over 65% in size; further: potency means the concentration at half of the fitted maximal effect
# Sequence of Cytochrome P450 2C19 (Homo sapiens) (P33261 whole entry, looked up): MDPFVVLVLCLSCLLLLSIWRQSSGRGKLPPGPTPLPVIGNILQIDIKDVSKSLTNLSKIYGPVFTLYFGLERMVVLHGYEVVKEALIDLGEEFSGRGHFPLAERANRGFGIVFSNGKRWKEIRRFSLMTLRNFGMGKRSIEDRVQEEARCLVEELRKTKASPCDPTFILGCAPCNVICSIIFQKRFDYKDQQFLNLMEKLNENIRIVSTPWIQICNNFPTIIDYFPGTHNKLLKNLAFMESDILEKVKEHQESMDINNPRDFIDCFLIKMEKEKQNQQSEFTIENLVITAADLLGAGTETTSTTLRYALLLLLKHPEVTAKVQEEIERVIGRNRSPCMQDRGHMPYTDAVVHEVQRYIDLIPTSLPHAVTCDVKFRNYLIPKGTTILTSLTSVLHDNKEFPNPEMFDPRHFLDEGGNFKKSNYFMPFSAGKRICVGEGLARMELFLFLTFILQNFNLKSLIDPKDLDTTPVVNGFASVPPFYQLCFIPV
# Method in brief: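 Luminescent readout of CYP2C19 activity: luciferin product detected 20 min after adding detection reagent. Before that, compound and enzyme-substrate mix preincubated 10 min at room temperature; NADPH-regenerating system started a 1 h, 37C reaction. Ketoconazole as positive control.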
# [6] = molecular target: Cytochrome P450 2C9 (Homo sapiens) (UniProt P11712); test: Cytochrome P450 Family 2 Subfamily C Member 9 (CYP2C9) small molecule antagonists: luciferase reporter qHTS assay (AID 1671198); conditions: P450-Glo CYP2C9 enzyme assay, luciferin luminescence; series mostly up to 115 µM; further: nearly all actives have a fitted effect of over 50% in size; further: potency means the concentration at half of the fitted maximal effect
# Sequence of Cytochrome P450 2C9 (Homo sapiens) (P11712 whole entry, looked up): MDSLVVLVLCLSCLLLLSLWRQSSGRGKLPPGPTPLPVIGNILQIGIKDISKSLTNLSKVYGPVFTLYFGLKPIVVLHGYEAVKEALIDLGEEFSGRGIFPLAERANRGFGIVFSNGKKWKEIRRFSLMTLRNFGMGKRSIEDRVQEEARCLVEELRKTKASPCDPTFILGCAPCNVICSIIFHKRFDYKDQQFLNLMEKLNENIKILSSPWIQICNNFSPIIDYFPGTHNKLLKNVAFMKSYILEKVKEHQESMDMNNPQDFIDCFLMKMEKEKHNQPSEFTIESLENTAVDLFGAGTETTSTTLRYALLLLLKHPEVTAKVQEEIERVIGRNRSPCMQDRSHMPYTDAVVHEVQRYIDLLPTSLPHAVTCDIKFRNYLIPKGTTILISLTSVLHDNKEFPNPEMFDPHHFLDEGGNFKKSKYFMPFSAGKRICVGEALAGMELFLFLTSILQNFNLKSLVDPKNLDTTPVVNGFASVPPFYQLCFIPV
# Method in brief: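 Enzyme-substrate mix preincubated with compound 10 min at room temperature; reaction started with NADPH regeneration solution, 1 h 37C. Luminescent luciferin product read after 20 min detection reagent.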
# [7] = molecular target: Voltage-gated inwardly rectifying potassium channel KCNH2 (Homo sapiens) (UniProt Q12809); test: Human Ether-a-go-go-Related Gene (hERG) channel small molecule antagonists: fluorescence cell-based qHTS assay (AID 1671200); conditions: hERG-U2OS cells, FluxOR thallium flux fluorescence; series mostly up to 76.8 µM; further: nearly all actives have a fitted effect of over 50% in size; further: potency means the concentration at half of the fitted maximal effect;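 on activity change, negative = inhibition: hERG-expressing U2OS cells given a thallium stimulus after FluxOR II dye loading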
# Sequence of Voltage-gated inwardly rectifying potassium channel KCNH2 (Homo sapiens) (Q12809 whole entry, looked up): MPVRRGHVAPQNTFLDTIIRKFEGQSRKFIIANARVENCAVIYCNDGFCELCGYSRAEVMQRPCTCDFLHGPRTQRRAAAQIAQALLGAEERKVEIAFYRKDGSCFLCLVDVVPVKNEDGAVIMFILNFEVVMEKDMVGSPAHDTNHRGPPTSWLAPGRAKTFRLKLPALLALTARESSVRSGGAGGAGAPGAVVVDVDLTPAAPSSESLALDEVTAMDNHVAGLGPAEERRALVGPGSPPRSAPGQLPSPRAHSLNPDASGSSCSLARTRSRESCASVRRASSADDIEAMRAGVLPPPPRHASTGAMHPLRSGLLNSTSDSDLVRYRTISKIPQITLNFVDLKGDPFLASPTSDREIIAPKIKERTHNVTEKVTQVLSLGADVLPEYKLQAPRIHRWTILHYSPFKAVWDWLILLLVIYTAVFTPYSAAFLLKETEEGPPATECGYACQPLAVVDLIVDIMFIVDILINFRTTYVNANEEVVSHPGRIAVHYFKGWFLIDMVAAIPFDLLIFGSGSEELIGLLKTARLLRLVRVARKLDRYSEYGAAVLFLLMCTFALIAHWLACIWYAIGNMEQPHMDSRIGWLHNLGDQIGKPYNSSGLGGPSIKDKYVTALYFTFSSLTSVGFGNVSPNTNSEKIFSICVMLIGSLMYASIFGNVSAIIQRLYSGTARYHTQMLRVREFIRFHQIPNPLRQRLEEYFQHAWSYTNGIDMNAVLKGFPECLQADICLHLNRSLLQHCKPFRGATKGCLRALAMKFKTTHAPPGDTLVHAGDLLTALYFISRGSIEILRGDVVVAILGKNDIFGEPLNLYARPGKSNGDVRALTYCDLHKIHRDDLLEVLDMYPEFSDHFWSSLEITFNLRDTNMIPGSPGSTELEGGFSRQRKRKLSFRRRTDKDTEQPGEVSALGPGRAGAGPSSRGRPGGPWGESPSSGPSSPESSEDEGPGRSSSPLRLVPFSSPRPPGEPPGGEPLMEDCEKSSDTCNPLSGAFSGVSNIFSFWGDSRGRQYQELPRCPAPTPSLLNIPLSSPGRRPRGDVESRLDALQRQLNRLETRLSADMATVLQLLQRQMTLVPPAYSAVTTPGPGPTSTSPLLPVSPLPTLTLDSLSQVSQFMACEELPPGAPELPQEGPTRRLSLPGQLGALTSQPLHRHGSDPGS
# Method in brief: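 Thallium served as the potassium surrogate; its influx into dye-loaded U2OS cells carrying the channel was measured by fluorescence over 2 min.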
# [8] = molecular target: Cytochrome P450 3A4 (Homo sapiens) (UniProt P08684); test: Cytochrome P450 Family 3 Subfamily A Member 4 (CYP3A4) small molecule antagonists: luciferase reporter qHTS assay (AID 1671201); conditions: P450-Glo CYP3A4 enzyme, luciferin luminescence, 1 h; series mostly up to 115 µM; further: nearly all actives have a fitted effect of over 50% in size; further: potency means the concentration at half of the fitted maximal effect
# Sequence of Cytochrome P450 3A4 (Homo sapiens) (P08684 whole entry, looked up): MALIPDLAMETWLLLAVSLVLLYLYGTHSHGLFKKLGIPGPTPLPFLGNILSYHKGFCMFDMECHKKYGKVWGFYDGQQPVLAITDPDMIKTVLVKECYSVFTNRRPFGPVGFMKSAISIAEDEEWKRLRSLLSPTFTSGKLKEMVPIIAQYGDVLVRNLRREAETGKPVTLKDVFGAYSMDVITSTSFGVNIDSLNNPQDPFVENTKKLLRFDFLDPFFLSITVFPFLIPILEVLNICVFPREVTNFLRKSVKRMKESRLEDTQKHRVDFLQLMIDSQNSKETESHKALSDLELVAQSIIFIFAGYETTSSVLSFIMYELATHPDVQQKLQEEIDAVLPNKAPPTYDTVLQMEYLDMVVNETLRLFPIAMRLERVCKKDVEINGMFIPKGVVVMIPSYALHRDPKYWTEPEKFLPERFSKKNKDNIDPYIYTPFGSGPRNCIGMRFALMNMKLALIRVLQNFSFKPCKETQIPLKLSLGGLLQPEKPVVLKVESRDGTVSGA
# Method in brief: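 Relative luminescence units after 20 min with luciferin detection reagent served as read-out. Beforehand, CYP3A4 turned over a proluciferin substrate for 1 h at room temperature with NADPH regeneration, following 10 min compound preincubation.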
# [9] = molecular target: Nuclear receptor subfamily 1 group I member 2 (Rattus norvegicus) (UniProt Q9R1A7); test: Rat pregnane X receptor (rPXR) activation by small molecules, qHTS assay (AID 1346983); conditions: rPXR luciferase reporter cells, One-Glo luminescence, 24 h; max activation: stronger effect = higher value; further: nearly all actives have a fitted effect of over 20% in size
# Sequence of Nuclear receptor subfamily 1 group I member 2 (Rattus norvegicus) (Q9R1A7 whole entry, looked up): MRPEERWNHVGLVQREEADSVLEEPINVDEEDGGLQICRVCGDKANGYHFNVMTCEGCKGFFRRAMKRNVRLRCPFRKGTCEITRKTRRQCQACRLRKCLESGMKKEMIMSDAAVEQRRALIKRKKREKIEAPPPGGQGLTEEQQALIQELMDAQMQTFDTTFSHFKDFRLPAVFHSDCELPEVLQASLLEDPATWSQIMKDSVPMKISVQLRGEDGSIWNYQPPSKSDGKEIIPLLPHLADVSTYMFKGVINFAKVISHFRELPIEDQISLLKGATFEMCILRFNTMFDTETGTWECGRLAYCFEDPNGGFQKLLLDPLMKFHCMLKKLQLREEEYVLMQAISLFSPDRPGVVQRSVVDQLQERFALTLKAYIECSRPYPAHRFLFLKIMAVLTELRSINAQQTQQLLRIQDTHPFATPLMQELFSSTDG
# Method in brief: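 Luminescent readout (One-Glo luciferase, 30 min room temperature) followed 24 hr compound treatment at 37 C of rPXR cells plated 2,000 per well and preincubated 5hr; qHTS format with compounds delivered in DMSO.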
# [10] = molecular target: Nuclear receptor subfamily 1 group I member 2 (Homo sapiens) (UniProt O75469); test: CYP3A4 induction through human pregnane X receptor (PXR) by small molecules, qHTS assay (AID 1346984); conditions: DPX-2 HepG2 PXR, CYP3A4-luciferin luminescence, 24 h; series mostly up to 46.1 µM; further: nearly all actives have a fitted effect of over 40% in size; further: potency means the concentration at half of the fitted maximal effect
# Method in brief: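 Steps: seed DPX-2 cells, 5 hr at 37C; pin-transfer compounds; 24 hr at 37C; add Luciferin-IPA (3uM final), 3 hr at 37C; add One-Glo, 30 min RT; read luminescence.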
# [11] = molecular target: Nuclear receptor subfamily 1 group I member 2 (Homo sapiens) (UniProt O75469); test: Human pregnane X receptor (PXR) activation by small molecules, qHTS assay (AID 1346985); conditions: DPX-2 HepG2 CYP3A4-luciferase, 24 h; series mostly up to 38.3 µM; further: nearly all actives have a fitted effect of over 40% in size
# Method in brief: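 DPX-2 cells (HepG2 co-transfected with a PXR response element and a CYP3A4-promoter luciferase construct) were seeded at 2,000 per well, rested 5 hr at 37C, then exposed to DMSO-dissolved compounds for 24 hr. Activation was read as luciferase luminescence.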
# [12] = molecular target: Cytochrome P450 1A2 (Homo sapiens) (UniProt P05177); test: Cytochrome P450 Family 1 Subfamily A Member 2 (CYP1A2) small molecule antagonists: luciferase reporter qHTS assay (AID 1671199); conditions: P450-Glo CYP1A2 enzyme, luciferin luminescence, 1 h; series mostly up to 115 µM; further: nearly all actives have a fitted effect of over 50% in size; further: potency means the concentration at half of the fitted maximal effect
# Sequence of Cytochrome P450 1A2 (Homo sapiens) (P05177 whole entry, looked up): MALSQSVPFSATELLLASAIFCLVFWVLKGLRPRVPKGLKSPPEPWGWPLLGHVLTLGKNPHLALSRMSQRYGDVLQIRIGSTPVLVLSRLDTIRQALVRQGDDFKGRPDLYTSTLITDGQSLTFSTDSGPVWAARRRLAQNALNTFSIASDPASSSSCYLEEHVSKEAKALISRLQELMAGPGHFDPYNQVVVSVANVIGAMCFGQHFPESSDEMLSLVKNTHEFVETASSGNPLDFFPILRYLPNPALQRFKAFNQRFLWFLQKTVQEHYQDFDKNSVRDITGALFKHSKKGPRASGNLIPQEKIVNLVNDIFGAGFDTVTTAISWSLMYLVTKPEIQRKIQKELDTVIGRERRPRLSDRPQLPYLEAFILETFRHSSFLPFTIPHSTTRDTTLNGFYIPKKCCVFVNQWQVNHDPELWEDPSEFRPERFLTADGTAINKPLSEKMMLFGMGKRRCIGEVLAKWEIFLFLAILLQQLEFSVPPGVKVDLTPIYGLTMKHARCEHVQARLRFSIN
# Method in brief: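 Inhibition of CYP1A2 conversion of proluciferin to luciferin, detected by luminescence. Reaction run 1 h at room temperature with NADPH regeneration after brief compound preincubation.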
# On the % scale 0 is the no-effect control and ±100 the full control effect.
structure (smiles),measurement,setting,value
CCC(=O)OCCc1ccccc1,Potency,[1],inactive
same,Potency,[2],inactive
same,Potency,[3],inactive
same,Potency,[4],inactive
same,Potency,[5],inactive
same,Potency,[6],13.6 µM (active)
same,Potency,[7],inactive
same,Potency,[8],inactive
CCN(CC)CCSC(=O)C(c1ccccc1)c1ccccc1,Potency,[1],inactive
same,Potency,[2],inactive
same,max activation,[9],3.39% (inactive) and -0.327% (inactive)
same,Potency,[10],inactive
same,Potency,[11],inactive
same,Potency,[4],4.9 µM (active)
same,Potency,[5],6.92 µM (active)
same,Potency,[6],17.4 µM (active)
same,Potency,[12],15.5 µM (active)
same,Potency,[7],2.68 µM (active)
CCCCCCOc1cc(C)c(O)c(C)c1C,Potency,[1],inactive
same,Potency,[3],34.8 µM (active)
same,Potency,[4],25.5 µM (active)
same,Potency,[5],2.02 µM (active)
same,Potency,[6],25.5 µM (active)
same,Potency,[12],11.4 µM (active)
same,Potency,[8],28.6 µM (active)
COc1cc(C(C)C)c2c(c1)S(=O)(=O)N(COc1cc(=O)n3cccc(OCCN4CCCCC4)c3n1)C2=O,caspase-3/7 activation,[1],-0.224% [at 19 µM] (inactive)
same,Potency,[3],13 µM (active)
same,"activity change, negative = inhibition",[12],-18.4% [at 23.6 µM] (inactive)
same,Potency,[8],0.301 µM (active)
CCCSS/C(CCO)=C(\C)N(C=O)Cc1cnc(C)nc1N,Potency,[2],inactive
same,max activation,[9],9.56% (inactive)
same,Potency,[10],inactive
same,Potency,[11],inactive
same,Potency,[4],34.7 µM (active)
same,Potency,[5],inactive
same,Potency,[12],inactive
same,Potency,[7],12 µM (active)
Nc1ccc2cc3ccc(N)cc3nc2c1,Potency,[1],4.86 µM (active) and 11.9 µM (active)
same,Potency,[4],39.9 µM (active)
same,Potency,[5],71 µM (active) and inactive
same,Potency,[6],inactive
same,Potency,[12],564 nM (active) and 1.82 µM (active)
same,Potency,[7],inactive
same,Potency,[8],3.99 µM (active)
CN(C)CCCN1c2ccccc2Sc2ccc(C(F)(F)F)cc21,Potency,[4],0.617 µM (active)
same,Potency,[5],4.36 µM (active)
same,Potency,[6],inactive
same,Potency,[12],3.63 µM (active)
same,Potency,[7],2.68 µM (active)
same,Potency,[8],inactive
COc1ccc(-n2nc(CCC(=O)N(C)O)cc2-c2ccc(Cl)cc2)cc1,Potency,[1],inactive
same,Potency,[3],29.8 µM (active)
same,Potency,[5],8.71 µM (active)
same,Potency,[6],3.89 µM (active)
CC(CN(C)C)CN1c2ccccc2CCc2ccccc21 (configuration not stated),Potency,[1],inactive
same,Potency,[3],23.7 µM (active)
same,max activation,[9],-1.19% (inactive)
same,Potency,[10],8.91 µM (active)
same,Potency,[4],3.09 µM (active)
same,Potency,[6],inactive
same,Potency,[12],inactive
same,Potency,[7],15.1 µM (active)
C1CC(COCC2CO2)CCC1COCC1CO1 (configuration not stated),Potency,[1],inactive
same,Potency,[2],inactive
same,Potency,[4],inactive
same,Potency,[7],inactive
same,Potency,[8],inactive
Oc1ccc(-c2ccccc2)c(Cl)c1,Potency,[1],inactive
same,Potency,[2],inactive
same,Potency,[3],24.3 µM (active)
same,Potency,[5],22.4 µM (active)
same,Potency,[6],35.6 µM (active)
same,Potency,[12],12.6 µM (active)
same,Potency,[7],inactive
same,Potency,[8],inactive
CC(NCCC(c1ccccc1)c1ccccc1)c1ccccc1 (configuration not stated),Potency,[3],6.68 µM (active)
same,max activation,[9],-19.7% (inactive)
same,Potency,[4],0.219 µM (active)
same,Potency,[5],4.36 µM (active)
same,Potency,[6],15.5 µM (active)
same,Potency,[12],inactive
same,Potency,[7],1.69 µM (active)
